From PubChem BioAssay
Compounds with a hit are over-represented: about 14% of the library has one in this group of screens.
Pf growth 96h: Primary qHTS for delayed death inhibitors of the malarial parasite plastid, 96 hour incubation | P. falciparum luciferase reporter growth, 96 h | Potency, µM (highest dose often 28.7 µM), inactives show at the top dose activity change, negative = inhibition, usual class: inhibitors | hit rate 6.9% among 320,000; also: potency is read from the fitted curve at half-maximal effect
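Erythrocytes infected with luciferase-expressing P. falciparum were dispensed at 2% hematocrit and 0.05% parasitemia (final), then incubated with compounds 96 hours at 37 C in 5% CO2. Luminescence after detection reagent addition reported growth.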
Pf growth 48h: Primary qHTS for delayed death inhibitors of the malarial parasite plastid, 48 hour incubation. P. falciparum luciferase growth in erythrocytes, 48 h. Potency, µM (series often up to 28.7 µM), without a hit: at the top dose activity change, negative = inhibition, actives largely listed as inhibitors. hit rate 5.9% among 310,000; also: potency is read from the fitted curve at half-maximal effect
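A one-generation exposure of luciferase-tagged malaria parasites in RPMI 1640/Albumax erythrocyte culture, 37 C and 5% CO2. Inhibition is inferred from decreased luminescence after adding detection reagent.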
LASV entry inh: qHTS for Inhibitors of binding or entry into cells for Lassa Virus | Lassa virus pseudotype entry inhibition, cell reporter | Potency, µM (series often up to 37.9 µM), without a hit: at the highest dose activity change, negative = inhibition, hits mostly inhibitors | hit rate 1.2% among 300,000 | AID 540256, 2011; calls by dose curve; tested in HEK293 cells; also: potency is read from the fitted curve at half-maximal effect; nearly all actives have a fitted effect of over 50% in size
HCMV inh: qHTS Assay for inhibitors of the human cytomegalovirus (HCMV) | HFF cells, HCMV-luciferase reporter, 72 h; stronger effect = lower value | activity change, negative = inhibition, % at 57.5 µM | hit rate 4.5% among 410,000 | AID 1259415, 2018; in the data active = activity change below about -60%; inconclusive = no clear call, values can overlap the other calls; inactive = above about -39%
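Inhibition of viral replication was scored as loss of reporter luminescence in HFFs infected with HCMV-luciferase (MOI 1 PFU/cell) for 72 h; compounds tested at 2 doses, normalized to buffer and Salinomycin controls.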
MARV entry inh: qHTS for inhibitors of binding or entry into cells for Marburg Virus | hit rate 1.8% among 300,000 | Potency, µM (highest dose often 37.8 µM), for inactives: at the highest dose activity change, negative = inhibition, actives largely listed as inhibitors | AID 540276, 2011 | Marburg virus pseudotyped entry inhibition, cell reporter; calls by dose curve; tested in HEK293 cells; also: potency is read from the fitted curve at half-maximal effect
HCV inh: qHTS Assay for Inhibitors of Hepatitis C Virus (HCV); Huh7.5.1 HCVcc-Cre infection, luciferase reporter, 44 h; Potency, µM (top dose mostly 41.8 µM), for the others: at the top dose activity change, negative = inhibition, most hits filed as inhibitors; hit rate 3.4% among 340,000; AID 651820, 2012; also: potency is read from the fitted curve at half-maximal effect
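Cells (1,000/well) were plated 4 h before compound, then infected with HCVcc-Cre virus (~0.5 moi). After 44 h further culture, infection was read as luciferase luminescence following a 15 min substrate incubation at room temperature.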
* hit, by the source's call; ? = inconclusive; / = no result shown; + = active, no number; ! = not confirmed by another sample; [ ] = dose if it differs, or a comment. Unless noted, calls follow the shape of the dose curve; as a rule, active = well fitted inhibition curve with a large enough effect; inconclusive = small, poorly fitted or top-dose-only effect, or another doubt; inactive = no such curve, though single readings can be large or run the other way. % is scaled to controls: 0 for no effect and ±100 for the full control effect.

SMILES | Pf growth 96h | Pf growth 48h | LASV entry inh | HCMV inh | MARV entry inh | HCV inh
COc1ccccc1NC(=O)CN1C(=O)C(C)(C)c2ccccc21 | / | / | -4%[46.1 µM] | 4 | / | /
CCCCn1c(N)c(N(CC(C)C)C(=O)c2cccc(S(=O)(=O)N3CCN(C)CC3)c2)c(=O)[nH]c1=O | 5% | 3% | 1% | -15 | 19% | 38%
Cc1cccc(C(=O)Nc2nnc(Cc3ccccc3)s2)c1 | 10µM* | ? | -27%[46.1 µM] | 96 | 18%[46.1 µM] | -4%
COc1ccc(S[C@]2(c3nc(C)no3)CC(=O)N(P(=O)(OC)OC)[C@@H]2c2ccc(OC)cc2)cc1 | / | / | / | 39 | / | /
CCOC(=O)c1c(C)[nH]c(C(=O)COc2ccc3ccc(=O)oc3c2)c1C | / | / | / | 0 | / | -3%
Cc1noc(C)c1S(=O)(=O)N1CCC(C(=O)N2CCN(c3ccccc3Cl)CC2)CC1 | ? | ? | 10% | -2 | 3% | -9%
COc1ccc(-n2cc(C(=O)OCc3ccc(F)c(F)c3)c3ccccc3c2=O)cc1 | / | / | 0%[46.1 µM] | -12 | / | /
CCn1ccnc1[C@@H]1C[C@H]2CN(Cc3ccccc3OC)C(=O)[C@]23CCCN13 | 9.3µM* | 11% | / | ? | / | 29%
O=C(NCCNc1ccc([N+](=O)[O-])cc1C(F)(F)F)c1cccc(F)c1 | ? | ? | ? | -31 | -49% | ?
COc1ccccc1OCC(=O)N(Cc1cccs1)C1CCS(=O)(=O)C1 (stereo not drawn) | / | / | -19%[46.1 µM] | 5 | -3%[46.1 µM] | /
Cc1ccc(C2=NN=C(NC(=O)CSc3nnc4c5ccccc5n(C)c4n3)SC2)cc1 | 18% | 3.3µM* | ? | / | ? | ?
COC(=O)c1scc(-c2ccc(C)cc2)c1S(=O)(=O)Nc1c(C)cc(C)cc1C | / | / | -3%[46.1 µM] | 19 | / | /
CC(=O)N1c2ccc(S(=O)(=O)N3CCN(c4ccc(C)cc4C)CC3)cc2CC1C (stereo not drawn) | / | / | -10%[46.1 µM] | ? | / | /
Cc1ccc(C(C)C)c(OCc2nc(-c3nonc3N)no2)c1 | 4.7µM* | / | / | ? | / | -18%
OC(CNc1ccccc1)COc1ccc(OCC(O)CNc2ccccc2)cc1 (stereo not drawn) | ? | ? | ? | ? | 11µM* | ?
Cc1ccc(-c2nc3ccccc3[nH]2)cc1NC(=O)c1ccc2c(c1)OCO2 | ? | ? | ? | -9 | 5% | 11µM*
Cc1ccc(-c2nnc(Nc3cccc(Cl)c3)c3ccccc23)cc1S(=O)(=O)N1CCCCC1 | / | / | -25%[46.1 µM] | -27 | / | /
C=CCOC(=O)/C(=C\c1cccc2ccccc12)NC(=O)c1ccccc1 | 7% | ? | 8% | -18 | -1% | 7.9µM*
Cc1ccc(S(=O)(=O)N(C)c2ccc(OCC(=O)Nc3nc(-c4ccccc4)cs3)cc2)cc1 | ? | ? | ? | -16 | ? | ?
CC[C@@]12C(=O)N(c3cccc(C)c3)C(=O)N1[C@H](c1ccc(OC)cc1)[C@@H]1C(=O)N(C(C)(C)C)C(=O)[C@@H]12 | ? | ? | / | / | / | 27%
Cc1cc(C)c[n+](CC(=O)c2cc3ccccc3oc2=O)c1 | 12% | 7% | 18% | -98* | 4% | 1%
COc1ccc2oc(C)c(C(N)=O)c2c1 | -23% | 9% | 3% | -34 | -4% | -2%
COc1cccc(-c2cnc(C(O)c3cc(C)cc(C)c3)[nH]2)c1 (stereo not drawn) | / | / | / | -29 | / | /
COc1ccc([C@H](CC(=O)O)NC(=O)OC(C)(C)C)cc1 | / | / | / | / | 6% | /
CC(=O)N1CC(C)Sc2ccc(S(=O)(=O)NCCc3ccccc3)cc21 (stereo not drawn) | ? | 38% | / | + | / | ?
SMILES | Pf growth 96h | Pf growth 48h | LASV entry inh | HCMV inh | MARV entry inh | HCV inh
CC(=O)Nc1ccc(OCC(O)Cn2c3ccccc3c3ccccc32)c(C)c1 (stereo not drawn) | 10µM* | ? | ? | -61* | -13% | ?
CCc1ccc(CNC(=O)CCCn2nc(C)n3ccnc3c2=O)cc1 | ? | 16% | / | 14 | / | 7%
COc1cc2ncnc(NCc3ccc(F)cc3)c2cc1OC | 10µM* | / | ? | -6 | ? | ?
CN=C1SC(CC(=O)NCCc2ccc(OC)c(OC)c2)C(=O)N1C (stereo not drawn) | 34% | 9% | 7%[46.1 µM] | -64*! | ? | -13%
CCN(CC)c1ccc(C(=O)NNC(=O)c2ccc3c(=O)n4c(nc3c2)CCC4)cc1 | ? | -26% | / | -10 | / | 0%
O=C(CSc1nc2ccccc2[nH]1)Nc1c(F)cccc1F | 57% | 37% | ? | -85* | -25%[46.1 µM] | ?
COc1ccc(-c2cc(C(=O)NCC3CCCO3)c3ccccc3n2)cc1 (stereo not drawn) | 19% | 50% | / | -2 | / | -1%
Cc1cc(N2CCC(C(=O)NC3CC3)CC2)nc(-c2ccccc2)n1 | ? | 3.7µM* | 4% | -31 | -5%[46.1 µM] | -26%
COc1cccc(CN2C(=O)C3CCCN3c3ccc(S(=O)(=O)N4CCOCC4)cc32)c1 (stereo not drawn) | 1.2µM* | 1µM* | / | / | 3% | /
CC(=O)c1ccc(NC(=O)Cn2cnc3nc4c(cc3c2=O)CC(C)CC4)cc1 (stereo not drawn) | / | / | 14%[46.1 µM] | 26 | / | /
Cc1cc(C)n2nc(-c3ccsc3-n3c(C)ccc3C)cc2n1 | ? | 13µM* | 1% | 14 | ? | ?
COc1ccc(Br)cc1/C=N/Nc1cccc(C(=O)O)c1 | 127% | 119% | 20% | 79 | 19% | 18%
COc1cccc(/C=N/NC(N)=S)c1OCc1cccc(Cl)c1 | 3.7µM* | 12µM* | -28% | ? | ? | ?
COc1cc(/C=C(\C#N)c2nc3ccccc3s2)cc([N+](=O)[O-])c1O | 9.3µM* | 20% | 0% | -62* | ? | 1%
Cc1c(C(=O)NCc2ccco2)sc2nc(-c3ccccc3)cn12 | ? | ? | / | 18 | / | 10µM*
O=C(Nc1ccn(Cc2cccc3ccccc23)n1)c1cccnc1 | 31% | ? | ? | -75* | ? | ?
CC(C)(C)C(=O)Cn1c(=N)n(Cc2ccccc2Cl)c2ccccc21 | ? | / | -12% | 13 | -4% | -20%
COC(=O)c1ccc(NC(=O)c2cn(-c3ccccc3)nc2-c2ccncc2)cc1 | ? | 12µM* | -15% | -98* | 13µM* | ?
Cc1cccc(C)c1NC(=O)N1CCN(c2nc3ccccc3s2)CC1 | / | -12% | ? | -70* | ? | ?
CCOC(=O)c1ccccc1NC(=O)c1ccc2c(SCC(=O)O)c3c(nc2c1)CCCC3 | ? | 2.3µM* | / | ? | / | -14%
